Our source for the inhibition values is PubChem BioAssay AID1210 (NMMLSC, 2008).

Values without a mark were called inactive. Calls of active or inactive are those of the source.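 Rule for the calls: active = blocks over 70% of labeled estradiol binding at 10 µM, or over a set limit at 100 nM; inactive = the rest.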

The term inhibition denotes the drop in the measured response relative to a control, in per cent.

Estrogen receptor beta (Homo sapiens), sequence (Q92731 whole entry, looked up): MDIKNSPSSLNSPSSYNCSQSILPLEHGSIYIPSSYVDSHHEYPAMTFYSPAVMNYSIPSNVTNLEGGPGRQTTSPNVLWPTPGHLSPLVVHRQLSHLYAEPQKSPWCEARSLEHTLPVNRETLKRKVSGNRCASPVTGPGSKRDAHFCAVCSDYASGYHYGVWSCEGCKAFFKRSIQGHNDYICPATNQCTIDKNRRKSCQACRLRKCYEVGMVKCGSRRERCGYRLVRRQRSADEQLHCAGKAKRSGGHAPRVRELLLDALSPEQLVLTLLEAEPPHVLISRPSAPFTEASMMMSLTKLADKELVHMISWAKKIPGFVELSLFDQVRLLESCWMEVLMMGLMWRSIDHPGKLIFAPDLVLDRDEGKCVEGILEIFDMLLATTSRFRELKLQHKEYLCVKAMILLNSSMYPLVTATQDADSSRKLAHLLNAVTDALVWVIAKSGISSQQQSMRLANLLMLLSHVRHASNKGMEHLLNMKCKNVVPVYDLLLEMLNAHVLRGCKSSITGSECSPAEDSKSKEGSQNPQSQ

This assay concerns the target Estrogen receptor beta (Homo sapiens) (UniProt Q92731). Briefly: ERbeta ligand binders by competition, primary screen, cell-based, Cos7 ERbeta-GFP, flow cytometry (AID 1210).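 Note: 0% = DMSO vehicle wells and 100% = complete loss of labeled estradiol signal.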 To be noted: fluorescent estrogen binding, at 10 µM, hits give high values. Background: In flow cytometry, cells or beads pass a laser one at a time.
As to `COc1cccc([C@@H]2Oc3ccc(OC)cc3C(=O)[C@H]2O)c1`, the inhibition is 32%. For the molecule `CCOC(=O)Cc1cc(-c2ccc(O)cc2)nc2ccc3ccccc3c12`, the inhibition is 69%.

Consider `CCOc1ccccc1-c1nc(-c2ccc(NC(=O)c3ccc(Br)o3)cc2)no1`, for which the inhibition is 37%. For the molecule `CC(=O)Oc1ccc2c(c1)CCC1C2C(O)CC2(C)C(=O)CCC12` (configuration not stated), the inhibition was 77% (active). Turning to `CCCSc1nc(C)c(-c2csc(C(C#N)=C3CCCC3)n2)cc1C#N`, the inhibition is 37%.

Consider `CC1(C)Cc2[nH]c(=O)c(C(=O)O)cc2CO1`, for which the inhibition was 43%.

For the molecule `CC1CCCC(C)N1Cc1c(O)ccc2c3c(c(=O)oc12)CCC3` (configuration not stated), the inhibition is 21%. Next, `Cc1nnc(N/N=C/c2ccc(O)c([N+](=O)[O-])c2)[nH]c1=O`: 7%. Take `CCCCc1cc(=O)oc2c(C)c(O)ccc12`: the inhibition was 7%.

Take `O=C(C1c2ccccc2C(=O)N2CCc3ccccc3C12)N1CCN(Cc2ccccc2)CC1` (configuration not stated): the inhibition was 29%.

On to `CC(C)COc1ccc2c(c1)c1c3n2CCNC3CCC1` (configuration not stated), for which the inhibition was 9%.

With `COc1cccc(C2NCCc3cc(OC)c(OC)cc32)c1` (configuration not stated), the inhibition is 15%. As to `Nc1c(Cl)cc(Cl)cc1C(=O)OCC(=O)NC1CC1`, the inhibition is 42%. With `CCOc1cc2c(cc1OCC)C(C(CC)CC)NCC2` (configuration not stated) the figure was 10%.

For the molecule `COc1cc([N+](=O)[O-])cc2c1NC(c1ccccc1)C1CC=CC21` (configuration not stated), the inhibition was 10%. For `COc1ccc(Cn2c(=O)[nH]c3cc(C(=O)NCc4ccc5c(c4)OCO5)ccc3c2=O)cc1`, the inhibition was 35%.

Turning to `CCCCc1cc2c(=O)c(-c3ccccn3)coc2cc1O`, the inhibition was 18%. With `Nc1ccc2nn(-c3cccc4ccccc34)nc2c1` the figure was 28%. Next, `O=C(O)COc1cc2oc(=O)c3c(c2cc1Cl)CCCC3`: 11%; `CC1(C)CC(=O)c2cn(-c3ccc(Cl)cc3)c(=N)c(C#N)c2C1`: 12%; `CC1CCN(Cc2c(O)ccc3c4c(c(=O)oc23)CCC4)CC1`: 21%. Turning to `Cc1noc(C)c1S(=O)(=O)N(CC(=O)O)c1ccc2c(c1)OCO2`, the inhibition is 31%.
